Source: PubChem BioAssay
MIN6 prolif-1: MIN6 beta-cell proliferation induction | MIN6 cells proliferation, ATPlite luminescence, 48 h; cells starved in 0.2% serum; 100% = growth in 10% serum | 330,000 tested, 0.29% active | proliferation, % at 10 µM;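 active = compounds whose signal lies at least 3.5 SD above the mean of all wells on their plate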;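 note: 0% = DMSO-treated cells in low-serum medium and 100% = 10% serum control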
VLA-4 inh: inhibition in a human VLA-4 binding assay; inhibition, % (about 7 µM as worked out from the volumes in the protocol); 330,000 tested, 0.2% active; VLA-4 expressing cells, ligand binding flow cytometry; AID 2557; in the data active = inhibition above about 50%
APOBEC3G inh: inhibitors of human APOBEC3G DNA deaminase; Q9HC16; recombinant A3G, ssDNA deamination FAM/TAMRA fluorescence; inhibition, % at 20 µM; 330,000 tested, 0.28% active;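 active = inhibition of at least 40% at 20 µM, with no more than 30% in the related APOBEC3A deaminase screen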;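 note: plate controls were DMSO wells with A3G for no effect and wells lacking A3G enzyme for full effect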
CendR NRP1 mod: alters CendR peptide binding to human NRP-1. O14786. FAM-RPARPAR peptide binding to NRP-1, fluorescence polarization. inhibition, % at 25 µM. 360,000 tested, 0.85% active. AID 602438;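 active = inhibition or corrected inhibition above about 18%, plus a signal ratio from 0.5 to 1.5, limit read from the data, passing the limit was not always enough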
APOBEC3A inh: human APOBEC3A DNA deaminase inhibition | P31941 | recombinant A3A, FAM/TAMRA ssDNA deamination fluorescence | inhibition, % at 20 µM | 330,000 tested, 0.41% active | AID 493011;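 active = at least 40% inhibition at 20 µM here, with at most 30% in a related deaminase screen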;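 note: plate controls were A3A with DMSO for no effect and wells lacking A3A enzyme for full effect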
MIN6 prolif-2: confirmation of inducers of beta-cell replication in MIN6 cells | AID 463095 | shares compounds with MIN6 prolif-1 | MIN6 beta-cell proliferation, ATPlite luminescence, 48 h; cells kept in 0.2% serum; scaled between 0.2% and 10% serum | proliferation increase, % at 50 µM | 920 tested, under 10 active;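 active = proliferation increase above 40% at any of the four tested concentrations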
An asterisk follows results filed as active; nt = no result shown. Most compounds without a hit are left out; they make up all but 1.8% or so of the library.

SMILES	MIN6 prolif-1	VLA-4 inh	APOBEC3G inh	CendR NRP1 mod	APOBEC3A inh	MIN6 prolif-2
O=C(CN(Cc1ccccc1)C(=O)CNS(=O)(=O)c1ccc(Cl)cc1)NCC1CCCO1 (centres undefined)	0.0*	3	-5	-7	-2	2
COc1ccc(CNC(=O)CN(CCC(C)C)S(=O)(=O)c2ccc3c(c2)OCCO3)cc1	5.3*	0	-3	-6	-1	-6
CN(CCc1ccccc1)C(=O)c1ccc(NC(=O)Cc2ccc(NC(=O)C3CCCN(C(=O)C4CC4)C3)cc2)cc1 (centres undefined)	nt	nt	nt	2	nt	nt
Cc1cc(C)c(C)c(S(=O)(=O)Nc2ccccc2C(=O)NCCCN2CCOCC2)c1C	8.2*	3	-5	8	-1	-6
O=C(CCNC(=O)N1CC(=O)Nc2ccccc21)Nc1ccc(F)c(Cl)c1	4.9*	1	-7	18	-3	-2
CCOc1ncccc1C(=O)Nc1cccc(S(=O)(=O)NC2=NCCC2)c1	12*	6	-3	13	0	0
CCN1CCN(c2nc(Nc3ccc(C)c(C)c3)nc(N)c2[N+](=O)[O-])CC1	0.0*	0	-6	14	1	-6
COc1ccc(CC(C)NCC(O)c2ccc(O)c(NC=O)c2)cc1 (centres undefined)	nt	nt	nt	-2	nt	nt
O=C(CNC(=O)c1ccccc1Cl)Nc1ccncc1	-4	16	-7	-7	-1	nt
O=C(NCc1ccco1)c1c(O)c2cccc3c2n(c1=O)CCC3	8.8*	4	-6	-1	-3	0
Cc1c(Cc2ccccc2)c(=O)oc2cc(OC(C)C(=O)NCC3CCC(C(=O)O)CC3)c(Cl)cc12 (centres undefined)	1	-2	-5	-13	0	nt
CCOC(=O)C1CCN(C(=O)C2(NC(=O)Nc3ccc(F)cc3F)CCCCC2)CC1	7.6*	5	-13	10	-3	-1
Cc1ccsc1C(=O)OCC(=O)Nc1c(C)n(C)n(-c2ccccc2)c1=O	1	23	-4	5	3	nt
COc1ccc(C)cc1NCC(=O)Nc1ccc(C(C)(C)C)cc1	0	20	-3	8	-1	nt
COc1ccc(S(=O)(=O)c2cnc3ccc(OC)cc3c2N2CCC3(CC2)OCCO3)cc1	2	-1	-13	-4	0	nt
Cc1cc(-c2nnc(CCC(=O)N3CCN(Cc4cccc(F)c4)CC3)o2)c(C)o1	-1	-2	-7	-2	1	nt
Cc1ccc2c(CC(=O)N(C)c3c(N)n(Cc4ccccc4)c(=O)[nH]c3=O)coc2c1	-1	-4	-9	2	-2	nt
CCOC(=O)N1CCN(C(=O)Cc2cccc3ccccc23)CC1	-2	8	-1	2	-2	nt
CCn1nc(NC(=O)c2cccnc2)c2cc3ccccc3nc21	4	-35	-5	-7	-2	nt
C=CCOn1c(C)c(C(C)=O)c2c3no[n+]([O-])c3ccc21	7.6*	-2	-1	5	3	4
COc1ccc(CC(=O)N/N=C/c2ccc(-c3ccc(F)cc3)o2)cc1OC	-2	17	6	4	3	nt
COc1cc(OC)c(OC)cc1/C=N/n1c(-c2n[nH]c3c2CCC3)n[nH]c1=S	1	1	39	-1	-6	nt
C[Si](C)(C)n1ccnc1	-1	8	-5	-2	1	nt
COc1ccccc1Nc1nc(C)nc2c1oc1ccccc12	10*	13	12	2	-3	3
Cc1ccccc1Oc1ccc2c(c1)[C@@H]1C[C@H](N(C)C(=O)c3ccc(C#N)cc3)[C@H]([C@H](C)O)C(=O)N1CC2	nt	nt	nt	12	nt	nt
SMILES	MIN6 prolif-1	VLA-4 inh	APOBEC3G inh	CendR NRP1 mod	APOBEC3A inh	MIN6 prolif-2
C[N+]1(CC#CC(O)(c2ccccc2)c2ccccc2)CCCC1	2	15	31	-29	48	nt
C/C(=N\NC(=O)C(=O)Nc1cc(C)ccc1C)c1ccncc1	-1	-7	-5	5	-3	nt
Cc1ccc(NC(=O)CCNS(=O)(=O)c2ccc3[nH]c(=O)oc3c2)cc1F	-2	26	-9	-3	-3	nt
COc1ccc(CCNC(=O)CNC(=O)c2ccc(Br)o2)cc1OC	13*	-1	-11	5	-5	2
CNc1nc(Oc2ccc(=O)n(C)n2)nc(N2CCOCC2)n1	11*	-2	-5	-2	-3	-2
Cc1ccc(CNC(=O)CCC(=O)Nc2nnc(C(C)C)s2)cc1	2	-18	-3	11	-3	nt
COC(=O)c1ccc(COC(=O)C2CCN(S(=O)(=O)c3ccccc3C(=O)OC)CC2)cc1	-4	8	3	10	32	nt
CC(=O)Nc1nc(Cn2nnc(-c3ccc4c(c3)OCO4)n2)nc(N(C)C)n1	8.8*	4	3	-4	1	2
CC(C)c1nc(CN2CCCCC2)cc(=O)[nH]1	8.9*	11	2	-4	2	0
CN(CC(=O)Nc1c(Cl)cccc1Cl)C(=O)c1ccccc1-c1nc2ccccc2s1	13*	5	-7	4	-5	-6
COc1ccc(N2CCN(C(=O)[C@@H](NC(=O)c3ccccc3Cl)C(C)C)CC2)cc1	-5	7	-9	0	-4	nt
Cc1cc(C)c(S(=O)(=O)c2ccccc2)c(Cl)n1	4.9*	-11	5	1	-1	-1
NS(=O)(=O)c1ccc(NC(=O)Nc2ccc(S(N)(=O)=O)cc2)cc1	-1	3	0	6	-1	nt
COc1cc2[nH]c(C(=O)N3CC(C)OC(C)C3)cc2c(OC)c1OC (centres undefined)	9.0*	-4	-9	11	-4	1
COc1ccccc1N1CCN(C(=O)c2cc3c(=O)n4ccccc4nc3s2)CC1	13*	38	-10	14	-3	3
CC(C)c1nc2sc3c(SCC(N)=O)ncnc3c2c2c1CCC2	5.1*	-8	-5	-5	1	5
CCOc1ccccc1CNC(=O)CNC(=O)c1cccs1	17*	10	-3	10	-4	1
COc1cc(/C=C2\S/C(=N/S(=O)(=O)Cc3ccccc3)NC2=O)c([N+](=O)[O-])cc1OC	-2	0	-4	-39	-3	nt
CC(=O)c1ccccc1OC(=O)COc1ccc([N+](=O)[O-])cc1	-3	0	0	11	-7	nt
CCOc1ccccc1NC(=O)Cn1c(=O)c(OCC)nc2cnccc21	12*	3	-5	-2	-2	1
COc1cc2c(cc1OC)C1=C(C#N)CCC(=NC(=O)c3ccco3)N1CC2	9.8*	-5	0	11	3	4
O=C(CSc1n[nH]c(=O)n1-c1ccc2c(c1)OCCO2)Nc1ccccc1	4.9*	14	-10	-3	-1	0
CCN(CC)S(=O)(=O)c1ccc2c3c(cccc13)C(=O)N2	11*	-13	-12	0	-2	0
CCCn1c(CCNc2nc(-c3ccc(Cl)c([N+](=O)[O-])c3)cs2)nc2cc(Cl)c(Cl)cc21	-5	-12	11	19	1	nt
CC(C)Cc1nnc(NC(=O)c2ccc(S(=O)(=O)N3CCCC3)cc2)s1	-2	nt	-6	5	3	nt
